This passage reports Potency results from PubChem BioAssay (Tox21).

SMILES strings stand for the structures. A number with no mark means an inactive call. Records with an inconclusive call do not appear. The source made the active and inactive calls. Unless noted, calls follow the shape of the dose curve; as a rule, active = well fitted curve in the direction sought with a large enough effect in the repeat runs; inconclusive = weak or mixed curves; inactive = no such curve, though single readings can be large; an effect the other way counts as inactive or inconclusive.

Test [1] in a line: A CellTox Green Cytotoxicity Assay to monitor cytotoxicity in HEK293 cells - 32 hour (AID 1224881). Also: nearly all actives have a fitted effect of over 40% in size. In a few lines: (§1)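 Seeding of HEK293 cells together with cytotoxicity dye preceded a 5 h incubation at 37 C/5% CO2. Test compounds in DMSO were then added and fluorescence monitored across 40 h.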
Test [2] in a line: A CellTox Green Cytotoxicity Assay to monitor cytotoxicity in HepG2 cells - 0 hour (AID 1224882). Also: nearly all actives have a fitted effect of over 35% in size. Put shortly: (§2)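 Nonlytic assay: viable cells exclude the dye, so fluorescence scales with cell death. HepG2 at 600 cells/well, compounds added after 5 h, signal read across 40 h.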
Test [3] is described as follows: A CellTox Green Cytotoxicity Assay to monitor cytotoxicity in HepG2 cells - 32 hour (AID 1224883). Also: nearly all actives have a fitted effect of over 50% in size. Put shortly:
as §2

The nature of test [4]: A CellTox Green Cytotoxicity Assay to monitor cytotoxicity in HEK293 cells - 8 hour (AID 1224884). Also: nearly all actives have a fitted effect of over 35% in size. In a few lines: as §1
The nature of test [5]: qHTS RealTime-Glo MT Cell Viability Assay in HepG2 cells - 16 hour (AID 1224885). Also: nearly all actives have a fitted effect of over 50% in size. In a few lines:
(§3)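 HepG2 cells (600/well) were dispensed with RealTime-Glo reagents, incubated 5 h at 37 °C, then treated with compounds in DMSO for up to 40 h. Nonlytic NanoLuc luminescence reflecting viable cells was read at each stated time point.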
A general note: In qHTS, concentration-response curves come from the screen itself.

Test [6] can be described thus: qHTS RealTime-Glo MT Cell Viability Assay in HEK293 cells - 24 hour (AID 1224886). Also: nearly all actives have a fitted effect of over 50% in size. Also: potency is read from the fitted curve at half-maximal effect. In a few lines: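 HEK293 cells seeded with NanoLuc/prosubstrate reagent, rested 5 h at 37 C, then dosed and kept at 37 C up to 40 h. Nonlytic real-time luminescence from viable cells read at 0, 8, 16, 24, 32 and 40 h.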
Test [7] in a line: qHTS RealTime-Glo MT Cell Viability Assay in HEK293 cells - 8 hour (AID 1224887). Also: top concentration of the series differs between compounds; nearly all actives have a fitted effect of over 50% in size. In a few lines:
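Tox21 screen in HEK293 using RealTime-Glo MT chemistry, with cells and reagent co-dispensed. Luminescence proportional to viable cell number was captured at intervals during 40 h compound exposure at 37 C.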

The nature of test [8]: A CellTox Green Cytotoxicity Assay to monitor cytotoxicity in HEK293 cells - 16 hour (AID 1224888). Also: nearly all actives have a fitted effect of over 35% in size. Put shortly:
as §1

Test [9] in a line: qHTS RealTime-Glo MT Cell Viability Assay in HepG2 cells - 0 hour (AID 1224889). Also: nearly all actives have a fitted effect of over 50% in size. In a few lines: as §3
Test [10] is described as follows: A CellTox Green Cytotoxicity Assay to monitor cytotoxicity in HepG2 cells - 8 hour (AID 1224890). Also: nearly all actives have a fitted effect of over 45% in size. Put shortly: as §2
Test [11] can be described thus: qHTS assay to identify small molecule antagonists of the estrogen receptor alpha (ER-alpha) signaling pathway using the BG1 cell line in the presence of 0.1 nM 17-beta-estradiol - cell viability counter screen (AID 1259241). Also: nearly all actives have a fitted effect of over 40% in size. In a few lines:
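Estradiol-stimulated (0.1 nM) VM7Luc4E2 cells exposed to compounds 22 hr; viability measured by fluorescence of cleaved CellTiter-Fluor substrate after 30 min.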

Test [12] can be described thus: qHTS assay to identify small molecule antagonists of the androgen receptor (AR) signaling pathway using the MDA cell line in the presence of 0.5 nM R1881 - cell viability counter screen (AID 1259242). Also: nearly all actives have a fitted effect of over 45% in size. In a few lines:
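R1881 at 0.5 nM final stimulated MDA-kb2 cells during 16 hr compound treatment at 37C. Cytotoxicity read: CellTiter-Fluor fluorescence after 30 min.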

A short description of test [13]: qHTS assay to identify small molecule HDAC inhibitors (AID 1259364).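 Also: wild-type HCT-116 cells with endogenous class I/II HDAC activity; top concentration of the series differs between compounds; nearly all actives have a fitted effect of over 45% in size.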 In a few lines:
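Relative class I and II HDAC activity is taken from the luminogenic signal in HCT-116 cells, with compound exposure 2 hr and reagent development 30 min at room temperature.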

A short description of test [14]: qHTS assay to identify small molecule agonists of the sonic hedgehog signaling (Shh) pathway - cell viability counter screen (AID 1259366). Also: nearly all actives have a fitted effect of over 50% in size. Put shortly: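 Same-well cytotoxicity read. Gli1-Luc reporter 3T3 cells; compounds 24hr, 37C/5% CO2; CellTiter-Fluor fluorescence.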
A short description of test [15]: qHTS assay to identify small molecule antagonists of the sonic hedgehog signaling (Shh) pathway - cell viability counter screen (AID 1259367). Also: nearly all actives have a fitted effect of over 55% in size. In a few lines:
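NIH/3T3-derived Gli1-Luc reporter cells (2,000 per well) rested 4 hr at 37 C, then received DMSO compounds plus conditioned medium. After 23 hr of treatment, CellTiter-Fluor was added for 1 hr at 37C and fluorescence read.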

The nature of test [16]: qHTS assay to identify small molecule HDAC inhibitors - cell viability counter screen (AID 1259365). Put shortly:
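After overnight seeding at 1,500 cells per well, wild-type HCT-116 cultures took up compounds in DMSO for 2hr at 37 C. Viable cell content came from luminescence with CellTiter-Glo.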

Test [17] has as its target Estrogen receptor (Homo sapiens) (UniProt P03372). Description: qHTS assay to identify small molecule antagonists of the estrogen receptor alpha (ER-alpha) signaling pathway using the BG1 cell line in the presence of 0.1 nM 17-beta-estradiol (AID 1259244). Also: nearly all actives have a fitted effect of over 50% in size. Also: potency is read from the fitted curve at half-maximal effect. Put shortly:
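VM7Luc4E2; 4xERE-luciferase; 0.1 nM E2 final; 22 h co-incubation, 37C; ONE-Glo luminescence after 30 min at room temperature.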

Test [18] in a line: qHTS assay to identify small molecule phospholipidosis (PLD) inducers (AID 1259344; active = well fitted curve in the direction sought with a large enough effect; an effect the other way counts as inactive or inconclusive). In a few lines: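 HepG2 cells on collagen I, attached 4 h at 37 C, were co-treated with compound and LipidTOX Red dye for 24 h at 37 C, then fixed with paraformaldehyde plus Hoechst 33342 and imaged by high-content microscopy for phospholipid accumulation.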

Sequence of Estrogen receptor (Homo sapiens) (P03372 whole entry, looked up): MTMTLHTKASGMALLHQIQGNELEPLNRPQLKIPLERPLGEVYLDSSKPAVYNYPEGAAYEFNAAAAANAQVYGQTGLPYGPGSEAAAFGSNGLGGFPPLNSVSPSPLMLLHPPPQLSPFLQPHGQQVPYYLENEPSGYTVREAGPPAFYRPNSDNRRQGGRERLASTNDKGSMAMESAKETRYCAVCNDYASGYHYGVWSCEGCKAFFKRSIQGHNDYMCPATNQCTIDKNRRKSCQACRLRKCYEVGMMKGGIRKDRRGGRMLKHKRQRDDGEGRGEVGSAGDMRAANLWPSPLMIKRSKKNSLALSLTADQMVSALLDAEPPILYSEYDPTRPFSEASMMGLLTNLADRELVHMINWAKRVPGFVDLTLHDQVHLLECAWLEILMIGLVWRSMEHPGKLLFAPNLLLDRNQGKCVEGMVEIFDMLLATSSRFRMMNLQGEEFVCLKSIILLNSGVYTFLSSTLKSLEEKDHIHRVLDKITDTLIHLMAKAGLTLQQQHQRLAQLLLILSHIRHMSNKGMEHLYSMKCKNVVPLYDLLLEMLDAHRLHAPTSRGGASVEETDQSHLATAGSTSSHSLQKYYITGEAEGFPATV

Take `CCCCCCCC/C=C/C(=O)O`: the Potency entry in [1], in test [2], in [3], in test [4], in test [5] and in [6] was “inactive” each time. In addition, the Potency result in test [7], in test [8], in test [9], in [10], in test [11] and in [12] was “inactive” in each case. Besides, the Potency result in [13], in [14] and in test [15] was “inactive” each time.

In the case of `CSSc1ccoc1C`, the Potency result in test [1], in test [2], in test [3], in test [4], in test [5] and in [6] was “inactive” each time. The Potency result in test [7], in test [8], in test [9], in test [10], in test [11] and in test [12] was “inactive” in each case. Moreover, the Potency result in [13], in test [16], in [14] and in test [15] was “inactive” in each case.

As for `COc1ccc(-n2nc(C(F)F)cc2-c2ccc(S(C)=O)cc2)cc1` (configuration not stated), the Potency entry in test [1], in [2], in test [4], in [6], in [7] and in test [8] was “inactive” each time. In addition, the Potency entry in test [9], in [10], in test [11], in test [12], in test [17] and in [13] was “inactive” throughout. The Potency result in [16], in [14] and in test [15] was “inactive” each time.

On to `CCOC(=O)c1c(N)sc2c1CCN(Cc1ccccc1)C2`, for which the Potency result in test [1], in test [2], in [3], in test [8], in [9] and in test [10] was “inactive” each time. Moreover, the Potency result in [11], in test [12], in [13], in [16] and in test [14] was “inactive” throughout. Also, the Potency was 19 µM (active) in [6] and 29.8 µM (active) in test [17].

In the case of `O=C(O)CO`, the Potency entry in [1], in test [2], in test [4], in test [5], in test [6] and in test [7] was “inactive” in each case. The Potency result in [8], in [9], in test [10], in test [11], in test [12] and in test [17] was “inactive” throughout. The Potency entry in test [13] and in [14] was “inactive” each time.

For the molecule `CCCCCCC(O)CCOC(C)=O` (configuration not stated), the Potency result in test [1], in test [2], in [3], in [4], in test [5] and in test [6] was “inactive” each time. Further, the Potency entry in test [7], in test [8], in test [9], in test [10], in test [11] and in [12] was “inactive” in each case. Besides, the Potency result in test [16], in test [14] and in [15] was “inactive” throughout.

`COc1cc(NC(C)CCCN)c2ncccc2c1` (configuration not stated): the Potency entry in test [1], in [2], in test [3], in test [5], in test [6] and in test [8] was “inactive” in each case. The Potency result in test [9], in [10], in [12], in [17], in [18] and in test [16] was “inactive” throughout. The Potency result in test [14] and in test [15] was “inactive” in each case.

On to `CC12CC3CC(C)(C1)CC(N)(C3)C2`, for which the Potency entry in test [1], in test [2], in [3], in [4], in test [6] and in test [7] was “inactive” in each case. The Potency result in test [8], in test [9], in test [10], in test [11], in test [12] and in test [17] was “inactive” in each case. Also, the Potency entry in [13], in test [16] and in [15] was “inactive” each time.
